Screening results as filed in PubChem.
A selection: hits, their analogues and other compounds. The true share with any hit is near 3.1%.
MITF act: increases MITF-driven TRPM1 promoter luciferase signal; activation, % at 12.5 µM; 300,000 compounds, 0.75% hits; SK-MEL-5 TRPM1-promoter luciferase, 24 h; % of positive control, neutral wells = 0;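 active means mean activation of at least 80% with every replicate also reaching 80%; inconclusive means mean reaches 80% but some replicate falls short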;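 further: 0% = neutral control wells and 100% = parthenolide positive control wells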
esBAF inh: SWI/SNF esBAF complex inhibition; mouse ES cells, Bmi1-luciferase knock-in reporter, 24 h; 100% = twice the neutral-well signal; reporter increase, % at 12.5 µM; 350,000 compounds, 2% hits; AID 602393; in the data active means activation above about 40%; inconclusive means no clear call, values can overlap the other calls;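 further: 0% = median of the plate's neutral control wells and 100% = double that signal; a rise in the Bmi1 reporter signal indicates esBAF inhibition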
Rtt109 HAT inh: inhibitors of Candida albicans Rtt109/Vps75 histone acetyltransferase. Q5AAJ8. purified Rtt109/Vps75, ThioGlo CoA-SH fluorescence, 4 h. inhibition, % at 34.9 µM. 330,000 compounds, 0.16% hits. AID 540336;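 active means inhibition of at least 50% in every replicate; inconclusive means best replicate reaches 50% inhibition but some replicates fall short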
Target sequence (Q5AAJ8 whole entry, looked up): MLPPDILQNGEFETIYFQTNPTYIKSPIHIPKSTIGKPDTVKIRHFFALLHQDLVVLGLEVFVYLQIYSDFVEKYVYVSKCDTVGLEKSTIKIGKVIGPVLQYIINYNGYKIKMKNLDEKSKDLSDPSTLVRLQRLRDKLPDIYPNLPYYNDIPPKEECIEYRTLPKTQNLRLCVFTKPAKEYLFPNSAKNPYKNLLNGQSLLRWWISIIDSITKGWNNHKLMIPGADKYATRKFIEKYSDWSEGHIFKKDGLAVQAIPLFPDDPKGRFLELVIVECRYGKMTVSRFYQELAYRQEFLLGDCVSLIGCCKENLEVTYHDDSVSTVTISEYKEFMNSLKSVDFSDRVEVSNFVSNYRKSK
C2C12 statin: suppressors of simvastatin-induced myotoxicity in C2C12 myotubes. ATP luminescence, 48 h; scaled: DMSO 0, geranylgeraniol control 100. rescue of ATP level, % at 7.49 µM. 330,000 compounds, 0.78% hits;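 active means mean ATP rescue above about 67%, or every replicate alone reaching that limit, limit read from the data, passing the limit was not always enough; inconclusive means no clear call, values can overlap the other calls; inactive means mean under the limit and some replicate under it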;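 further: myotubes were challenged with 10 µM simvastatin during compound exposure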
Wnt act: Wnt/beta-catenin pathway activation | 300,000 compounds, 1.2% hits | Wnt/beta-catenin reporter cell assay, activator, plate reader | activation, % at 9.35 µM; in the data active means activation above about 30%, passing the limit was not always enough; inconclusive means no clear call, values can overlap the other calls;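 further: 0% = neutral control wells and 100% = positive control wells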
Ring1 derepress: esBAF inhibition confirmed by Ring1 de-repression; shares compounds with esBAF inh; mouse ESC E14, Ring1 mRNA RT-qPCR fold change; fold change at 33 µM; 550 tested, under 10 active; AID 743176;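 active means Ring1 gene expression raised more than 2-fold over untreated cells in both replicates at either tested dose; inconclusive means only one replicate above 2-fold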;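 further: Ring1 transcript normalised to actin housekeeping signal by TaqMan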
Fgf4 repress: confirmation of esBAF inhibitors: Fgf4 repression in mouse ESCs | Fgf4 expression fold change at 33 µM | 550 compounds, 4% hits | shares compounds with esBAF inh | mouse ESC E14, Fgf4 mRNA qPCR fold change; stronger effect = lower value | AID 743177;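 active means Fgf4 expression under 0.8 fold of control in both repeat measurements at one or both tested doses; inconclusive means under 0.8 fold in just a single repeat measurement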;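 further: Fgf4 transcript normalised to actin in duplex TaqMan qPCR; cells exposed to compound for 24 h before lysis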
esBAF Bmi1 qPCR: de-represses Bmi1 in mouse ESCs, confirming esBAF inhibition; shares compounds with esBAF inh; mouse ESE14 ES cells, Bmi1 mRNA qPCR fold; stronger effect = higher value; fold change at 33 µM; 550 tested, under 10 active;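 active means Bmi1 expression fold change above 6 at either tested concentration, seen in replicate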
A549 tox SP: kills or reduces viability of A549 cells | shares compounds with esBAF inh | cell viability change % (negative = cytotoxic), % at 25 µM, hits read low | 550 tested, under 10 active | A549 cytotoxicity, plate reader; call rule not given here
HepG2 tox SP: cytotoxicity in HepG2 cells; plate reader; stronger effect = lower value; shares compounds with esBAF inh; AID 743189; activity change, negative = inhibition, % at 25 µM; 550 compounds, 4% hits; in the data active means activity change below about -50%
HEK293 tox SP: kills or reduces viability of HEK293 cells; shares compounds with esBAF inh; HEK293 cytotoxicity, plate reader; activity change, negative = inhibition, % at 25 µM, hits read low; 550 compounds, 3% hits; in the data active means activity change below about -38%, passing the limit was not always enough
An asterisk follows results filed as active; ? = inconclusive; . = not tested or not shown.

SMILES | MITF act | esBAF inh | Rtt109 HAT inh | C2C12 statin | Wnt act | Ring1 derepress | Fgf4 repress | esBAF Bmi1 qPCR | A549 tox SP | HepG2 tox SP | HEK293 tox SP
O=C(Nc1ccc(Cl)c(Cl)c1)c1ccncc1 | 37 | 65* | 3 | 4 | 12 | 1.2 | 1 | 1.5 | 0 | 22 | -8
Cn1c(=O)c(C(=O)Nc2ncccc2O)c(O)c2ccccc21 | 16 | 36 | 2 | 6 | 8 | . | . | . | . | . | .
C[C@@H]1CN([C@H](C)CO)C(=O)c2cc(NC(=O)Cn3cnnn3)ccc2O[C@H]1CN(C)C(=O)Nc1ccccc1 | . | 1 | . | . | . | . | . | . | . | . | .
O=C(O)c1ccc2c(c1)C(=O)N(CCc1c[nH]c3ccccc13)C2=O | 63 | 47* | 0 | 5 | 16 | 1.2 | 0.98 | 1.5 | -2 | -3 | 3
O=C(C[C@@H]1CC[C@@H]2[C@H](COC[C@@H](O)CN2S(=O)(=O)c2cccc(F)c2)O1)Nc1ccccc1 | . | 10 | . | -2 | . | . | . | . | . | . | .
CS(=O)(=O)N1CCN(c2nc3ccccc3s2)CC1 | 67 | 65* | -2 | 16 | . | 1.1 | 1.1 | 1.1 | -11 | -16 | -7
OC(c1cccc(Cl)c1)c1nc(-c2cnc3ccccc3c2)cs1 (stereo not given) | . | 31 | . | 9 | -1 | . | . | . | . | . | .
Cc1cc(C)n2nc(SCC(=O)N3CCc4ccccc43)nc2n1 | -1 | . | 1 | . | -3 | . | . | . | . | . | .
CCn1c(COc2ccccc2C)nc2ccccc21 | ? | 65* | -2 | 8 | . | 1.1 | 0.94 | 1.8 | -7 | 1 | -14
CS(=O)(=O)Nc1ccc2c(c1)[C@H]1C[C@@H](CC(=O)NCC3CC3)O[C@H](CO)[C@H]1O2 | . | 2 | . | 2 | . | . | . | . | . | . | .
Cc1ccc(-n2ncc3c(=O)[nH]c(SCC(=O)N4CCN(c5ccccc5)CC4)nc32)cc1 | 5 | . | 0 | . | . | . | . | . | . | . | .
CSc1ccccc1NC(=O)c1cc(C(C)C)on1 | . | 78* | -6 | 3 | . | 0.95 | ? | 1.6 | -11 | -31 | -11
COC(=O)C[C@@H]1CC[C@@H]2[C@H](COc3ccc(NC(=O)c4cccs4)cc3C(=O)N2C)O1 | . | -4 | . | 9 | . | . | . | . | . | . | .
Cc1ccc(NC(=O)C2CCCN(c3ncccn3)C2)cc1F (stereo not given) | 134* | 73* | 8 | -4 | . | 1.3 | ? | 1.6 | 0 | -18 | -7
COc1ccc(C#Cc2ccc3c(c2)O[C@@H](CN(C)C(=O)Nc2cccc(OC)c2)[C@@H](C)CN([C@H](C)CO)S3(=O)=O)cc1 | . | 5 | . | -73 | . | . | . | . | . | . | .
CO[C@@H]1CN(C)C(=O)c2cc(NC(=O)c3cc(C)on3)ccc2OC[C@H](C)N(C(=O)C2CC2)C[C@H]1C | . | -3 | . | -15 | . | . | . | . | . | . | .
Cc1cc(C)c2c(CN(C)Cc3ccccc3)cc(=O)oc2c1 | . | 63* | . | 5 | 12 | 1.2 | ? | 1.5 | -11 | -7 | -53*
O=C(NCC1CC1)[C@H]1N[C@H]2c3ccc(C4=CCCCC4)c(=O)n3C[C@H]2[C@@H]1CO | . | -1 | . | 6 | . | . | . | . | . | . | .
CCC(=O)N1[C@H](C(=O)N2CCc3ccccc3C2)[C@@H](CO)[C@@H]2Cn3c(cccc3=O)[C@@H]21 | . | -2 | . | -13 | . | . | . | . | . | . | .
COc1ccc2cc(C(=O)N(C)CC(=O)Nc3ccccc3Br)ccc2c1 | 51 | 60* | -4 | -4 | 42* | 1.1 | 0.87 | 1.6 | -1 | -3 | 23
CC(=O)Nc1ccc(CNc2nc3cc(-c4ccsc4)sc3c(=O)n2C)cc1 | . | 78* | . | 9 | . | 1.6 | 1.1 | 1.7 | 7 | -14 | -10
CCCNC(=O)C[C@@H]1C[C@@H]2c3cc(NC(=O)c4ccc5c(c4)OCO5)ccc3O[C@@H]2[C@@H](CO)O1 | . | -10 | . | 6 | . | . | . | . | . | . | .
COc1ccc(CCn2nnc3ccccc3c2=O)cc1OC | . | 61* | . | -2 | -9 | 1.1 | 0.99 | 0.86 | 10 | -16 | 8
